Rows were chosen to be rich in hits. Some 4.1% of all compounds tested hit in one or more screens of this group.
Beta apoptosis: inhibitors of cytokine-induced beta cell apoptosis, primary screen, luminescence. AID 435005, 2010. INS-1E cytokine-induced death, ATP luminescence, 48 h; percent of positive-control rescue, neutral wells zero. 300,000 compounds, 0.8% hits. protection from apoptosis, % (concentration not given with the values);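 active = Every replicate reaches about 75%, or at least half do and their mean reaches it too, limit read from the data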;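 also: higher means more ATP so stronger rescue from cytokine killing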
CSC inhib: cancer stem cell viability inhibitors, primary screen, luminescence; cancer stem cell-like cells viability; inhibition, % at 7.5 µM; 300,000 compounds, 1.1% hits; in the data active = inhibition above about 75%; tested in HMLE shEcad cells
aSyn 5UTR inh: MLPCN primary screen, SNCA 5' untranslated region. 300,000 compounds, 0.82% hits. inhibition, % (tested at 7.5 µM). alpha-synuclein 5'UTR reporter, inhibitor activity; in the data active = inhibition above about 60%;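 also: H4 neuroglioblastoma cells stably carrying SNCA 5'UTR luciferase fusion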
Mdm2 MdmX PPI: inhibitors of human Mdm2-MdmX association, primary screen, cell-based, luminescence, split luciferase, SaOS-2, uHTS. Protein Mdm4 (Homo sapiens) + E3 ubiquitin-protein ligase Mdm2 (Homo sapiens), …. 330,000 compounds, 3% hits. inhibition, % at 8 µM. AID 485346, 2010. SaOS-2 split-luciferase Mdm2/MdmX complementation;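 active = inhibition of at least 50% at 8 µM in the primary screen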
Target sequence (O15151 whole entry, looked up): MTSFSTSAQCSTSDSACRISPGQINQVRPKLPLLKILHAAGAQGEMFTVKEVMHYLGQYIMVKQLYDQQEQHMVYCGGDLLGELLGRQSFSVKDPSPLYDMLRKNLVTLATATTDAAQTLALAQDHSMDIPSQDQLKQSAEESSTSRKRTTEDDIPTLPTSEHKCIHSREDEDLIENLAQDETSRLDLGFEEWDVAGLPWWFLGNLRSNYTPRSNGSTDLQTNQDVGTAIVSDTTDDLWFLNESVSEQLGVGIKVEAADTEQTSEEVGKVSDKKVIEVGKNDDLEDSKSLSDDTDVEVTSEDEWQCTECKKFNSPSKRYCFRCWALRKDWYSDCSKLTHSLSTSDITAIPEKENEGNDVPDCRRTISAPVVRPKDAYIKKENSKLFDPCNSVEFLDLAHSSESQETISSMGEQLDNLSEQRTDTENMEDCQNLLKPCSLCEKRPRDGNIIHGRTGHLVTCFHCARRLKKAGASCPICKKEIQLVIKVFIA
Target sequence (Q00987 whole entry, looked up): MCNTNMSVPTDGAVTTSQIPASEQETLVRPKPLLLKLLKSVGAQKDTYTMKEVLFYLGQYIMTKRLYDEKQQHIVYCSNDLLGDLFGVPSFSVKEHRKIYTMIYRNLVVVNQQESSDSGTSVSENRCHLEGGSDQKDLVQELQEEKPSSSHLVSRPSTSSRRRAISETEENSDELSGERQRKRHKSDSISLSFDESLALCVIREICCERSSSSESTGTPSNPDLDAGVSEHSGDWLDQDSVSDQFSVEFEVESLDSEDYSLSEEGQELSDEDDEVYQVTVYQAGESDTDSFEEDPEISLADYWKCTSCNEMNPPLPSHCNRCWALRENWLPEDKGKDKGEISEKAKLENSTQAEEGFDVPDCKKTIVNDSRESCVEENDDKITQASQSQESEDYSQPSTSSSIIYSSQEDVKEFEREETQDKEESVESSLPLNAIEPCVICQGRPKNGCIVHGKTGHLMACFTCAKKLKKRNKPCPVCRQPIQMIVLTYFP
A1 inh: caspase 3/7 activation in MEF A1-2A-BIM cells, primary screen, A1 inhibitor project, cell-based, luminescence, HTS; 330,000 compounds, 0.066% hits; AID 2462, 2010; Caspase-Glo 3/7 luminescence, 3 h; percent of clofoctol response, vehicle zero; caspase activation, % (test concentration not listed);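 active = over half of replicate activation scores above 10%, or exactly half above 10 with the replicate mean above 10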
Numbers stand for hits; - = inactive; . = no result given.

SMILES	Beta apoptosis	CSC inhib	aSyn 5UTR inh	Mdm2 MdmX PPI	A1 inh
Oc1ccc(/C=N/N2CCN(C3c4ccccc4-c4ccccc43)CC2)cc1O	-	-	-	-	29.4
O=C(NCc1ccccc1F)c1ccc2c(c1)OCO2	-	-	-	-	-
CC1CC(=O)NN=C1c1ccc(NCCO)c([N+](=O)[O-])c1 (stereo not drawn)	-	-	76	-	-
Clc1ccc2ccc3cccnc3c2n1	-	-	-	-	-
COc1ccc(C)cc1NCc1cc(=O)oc2cc(-c3ccccc3)c(O)cc12	-	-	-	-	-
Cc1ccc(-n2c(SCC(=O)c3c(N)n(C)c(=O)n(C)c3=O)nc3sc4c(c3c2=O)CCCC4)c(C)c1	102	-	-	-	-
O=C(CCl)N=c1sccn1Cc1cccc2ccccc12	.	.	-	.	.
CC1=NOC(=O)/C1=C\c1ccc(-c2ccc(Cl)c(C(=O)O)c2)o1	.	.	-	-	.
COc1ccccc1N(CC(=O)Nc1ccccc1C)S(C)(=O)=O	-	-	-	-	-
Cc1c(-c2cccc(Cl)c2)nc2ccccc2c1C(=O)OCC(=O)Nc1ccc2c(c1)OCO2	-	154.9	-	-	-
Cc1ccc(NC(=O)c2cc(S(=O)(=O)NCCC3=CCCCC3)ccc2F)cc1F	106.9	-	-	-	-
CC(C)N1CCc2c(sc(NC(=O)Cc3ccccc3)c2C(N)=O)C1	-	-	-	-	-
CCOC(=O)c1c(NC(=O)C(C)Sc2nnc(C)c(=O)[nH]2)sc2c1CCCC2 (stereo not drawn)	-	-	-	-	-
Cc1cc[n+](C(C)C(=O)c2ccc(-c3ccccc3)cc2)cc1 (stereo not drawn)	99	-	-	-	-
CCOc1ccc(S(=O)(=O)N2CCCC(C(=O)NCC3CCCO3)C2)cc1 (stereo not drawn)	-	-	-	-	-
O=C(Nc1cccc(F)c1)c1cc(S(=O)(=O)NCCC2=CCCCC2)ccc1F	-	-	-	-	-
CC(C)c1ccc(-c2nnn(CCC(=O)O)n2)cc1	-	-	118.0	-	-
COc1ccccc1N1CCN(S(=O)(=O)CCNC(=O)C23CC4CC(CC(C4)C2)C3)CC1	-	-	-	-	-
COc1ccc(C2CC(c3c(O)cc(C)oc3=O)=NCCS2)c(OC)c1 (stereo not drawn)	.	80	.	-	-
CC(C)(C)C(=O)Nc1ccc(C(=O)CSc2nnc(C3CC3)n2C2CC2)cc1	-	.	.	-	-
CC(C)C[C@H](N)c1nnc(S(=O)(=O)Cc2ccc(F)cc2)o1	-	77	-	-	-
C/C(=N\Nc1cc(C(F)(F)F)ccc1Cl)c1ccccc1O	-	77	-	-	-
O=C(CN1C(=O)COc2ccccc21)N1CCN(C2CCCCC2)CC1	-	.	-	-	-
Cc1nc(NC(=O)C2CCCC2)sc1Cc1ccc2c(c1)OCO2	-	-	-	-	-
Cc1cccc(Cn2nnc3c2C(=O)c2ccccc2C3=O)c1	110	-	-	-	-
SMILES	Beta apoptosis	CSC inhib	aSyn 5UTR inh	Mdm2 MdmX PPI	A1 inh
O=c1c(Cl)c(NCc2ccccc2)cnn1C12CC3CC(CC(C3)C1)C2	-	77	-	-	-
COc1ccccc1CCCNC(=O)C1CCC(=O)N(Cc2ccccc2F)C1 (stereo not drawn)	-	-	-	-	8.6
CCOc1ccc2nc(N3CCCC(C(=O)NCCCN4CCCCC4)C3)sc2c1 (stereo not drawn)	-	-	-	-	-
CCCOC(=O)c1ccc(Oc2c(-c3ccc(OC)cc3O)n[nH]c2C)cc1	-	132	-	-	-
Cc1c(CCC(=O)N2CCC[C@H]2C(=O)O)c(=O)oc2cc3oc4c(c3cc12)CCCC4	-	-	77	-	-
Cc1nc(N)c(CC(Br)CBr)c(Cl)n1 (stereo not drawn)	-	-	-	-	-
Cc1cnc(NC(=O)c2nn(C)cc2[N+](=O)[O-])s1	.	.	-	-	.
O=C(COc1ccccc1)Nc1nc(-c2cccs2)cs1	-	.	-	-	-
CC(C)OCCCNC(=S)N1CCC(C(=O)c2ccc(Cl)cc2)CC1	102.0	-	-	-	-
CC(OC(=O)CCCN=C1NS(=O)(=O)c2ccccc21)C(=O)NC1CCCCC1C (stereo not drawn)	-	-	-	-	-
O=C(c1cc2sccc2n1Cc1ccccc1)N1CCN(c2nc3ccccc3s2)CC1	99	-	-	-	-
Cc1nc(C2CCC3C4CCC5=CC(=O)CC[C@]5(C)C4CC[C@]23C)cs1 (stereo partly drawn)	101	86	-	-	-
CNC1=C(N(C(C)=O)c2ccc(Br)cc2)C(=O)c2ccccc2C1=O	131.1	105.1	110.9	.	-
C/C(=N\NC(=O)c1ccccc1)c1nc2ccccc2n1C	-	-	62.3	-	-
CC1C(=O)N2CCCc3cc(S(=O)(=O)NCc4ccccc4Cl)cc1c32 (stereo not drawn)	-	-	-	-	-
Cc1cc(Cl)c2oc(C(=O)N(C)Cc3ccon3)c(C)c2c1	-	-	-	-	-
Cc1cc(Nc2cccc(F)c2)nc(-c2ccccc2O)n1	-	101.6	-	-	-
COCCNC(=O)/C(C#N)=C/c1cn(CC(=O)NCc2ccco2)c2ccccc12	-	-	-	-	-
CN1CCN(c2nc(-c3cccnc3)nc3scc(-c4ccccc4)c23)CC1	-	-	-	-	-
CC(=O)c1c(C)[nH]c(C(=O)Nc2nc(C)cs2)c1C	-	-	86	-	-
Cc1sc2ncnc(Sc3ccccc3C(=O)O)c2c1C	-	-	-	-	-
O=C(CCN1C(=O)/C(=C/c2ccccc2Cl)SC1=S)NN1CCOCC1	-	-	-	-	-
O=C1N/C(=N\N=C\c2ccccn2)SC1Cc1cccc(SC(F)F)c1 (stereo not drawn)	-	111.2	-	-	-
FC(F)(F)c1ccc(C2[C@H]3CN(Cc4cccnc4)[C@H](c4ccccc4)C34CC2(c2cccnc2)C4)cc1 (stereo partly drawn)	-	101.7	-	-	-
Cc1ccc(CNc2ccc([N+](=O)[O-])cc2C(N)=O)cc1	-	.	.	-	-
CC(C)(C)n1ncc2c(=O)n(Cc3cccc(Cn4cnc5c(cnn5C(C)(C)C)c4=O)c3F)cnc21	86.6	.	.	-	-
